The entries come from a sample that favours hits as a whole.
Tg IFNy HTS = blocks Toxoplasma gondii growth in the presence of IFN-gamma. activity change, negative = inhibition, % (concentration not given with the values). Toxoplasma gondii growth in IFN-gamma-treated host cells; active compounds read low. 69,000 compounds, 3.8% hits; in the data active means activity change below about -70%, passing the limit was not always enough;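 further: host cells are HeLa cells infected with Toxoplasma gondii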
An asterisk follows results filed as active; i = inactive; ! = a repeat was not active.

SMILES	Tg IFNy HTS
Cc1cc(C(=O)N2CC(=O)N(C3CCCCC3)CC(OCc3ccccc3)C2)nc(C)n1 (configuration not stated)	10
Cc1nccnc1-c1ccnn1C(=O)Nc1cc(Cl)cc(Cl)c1	-82*
COc1cc(NC(=O)c2cncc(Br)c2)c(OC)cc1Cl	4
COc1ccccc1OCCN(C)C(=O)c1nc(-c2ccc(F)cc2)oc1C	68
CSCCCNC(=O)[C@@H]1C[C@H](NC(=O)c2cccc(Cl)c2)CN1C	9
CC(C)c1ccc(NS(=O)(=O)c2cc3c4c(c2)CCN4C(=O)CC3)cc1	-77*
Nc1cccc(C(=O)O)c1	3
COc1cc(OC)cc(C(=O)N2CCC3(CC2)Nc2ccc(Cl)cc2-n2cccc23)c1	-9
C[C@H](CO)N1C[C@H](C)[C@H](CN(C)Cc2ccc(-c3ccccc3)cc2)Oc2ccc(N(C)C)cc2CC1=O	-83*
COC(=O)c1ccccc1NC(=O)COc1nc(C)nc2ccccc12	6
Cc1nc2ccccn2c1-c1csc(NC(=O)c2ccc(Br)cc2)n1	-78*
O=C(CN1C(=O)CCc2cc(Br)ccc21)NCc1ccc(F)cc1	-29
O=C(O)CSc1nc(Nc2ccccc2)nc(N2CCOCC2)n1	-31
Nc1ccc(-c2ccc3ncc4ccc(=O)n(-c5cccc(C(F)(F)F)c5)c4c3c2)cn1	-76*
c1csc(N2CCN(Cc3cnn(C4CCCCC4)c3)CC2)n1	-8
CS(=O)(=O)c1ccc(C(=O)Nc2ccccc2Cl)cc1	23
Nc1nc(=O)n([C@H]2C[C@H](O)[C@@H](CO)O2)cc1F	-89*
Cc1ccc(NC(=O)CN2C(=O)CCc3cc(Br)ccc32)cc1N(C)C	i
CC1NC(=O)COC12CCN(C(=O)c1cccs1)CC2 (configuration not stated)	-10
COc1cc(NC(=O)Nc2ccnn2C)cc(OC)c1	-8
COCCN1C[C@H]2COC[C@H](CC(=O)NCc3ccco3)[C@H]2C1	-4
Cc1ccc(Nc2nc(C(=O)Nc3cccc(C)c3)nc3ccccc23)cc1	-64
COc1ccc(OC)c(NC(=O)N2CCN(Cc3nc(-c4cccc(Cl)c4)oc3C)CC2)c1	0
Cc1nn(-c2cc(N3CCCCC3)ncn2)c(C)c1CCC(=O)NC1CCCCC1	-7
O=C(c1ccc(F)c(F)c1Nc1ccc(I)cc1F)N1CC(O)([C@@H]2CCCCN2)C1	-49
SMILES	Tg IFNy HTS
COCCN1C(=O)CCC12CCN(C(=O)COC)CC2	0
CN(C)C(=O)N1CCC2(CC1)CN(Cc1nccs1)CCO2	-1
C#CC1(O)CCC2C3CCC4=Cc5oncc5CC4(C)C3CCC21C (configuration not stated)	-86*
CCNC(=O)[C@@H]1C[C@@H](N)CN1C(=O)c1ccc(-n2ccnc2)cc1	-1
O=C(Cc1ccccc1)Nc1ccc(Cl)cc1	-60
Cc1cnc(N2CCCn3cnc(COCCO)c3C2)nc1	-3
O=C(NCc1nnc2n1CCCC2)c1cccc(C2CCNC2)c1 (configuration not stated)	5
O=c1c(C(c2cccnc2)c2c(O)nc3n(c2=O)CCS3)c(O)nc2n1CCS2	13
O=C(O)c1ccc2c(c1)n(Cc1ccc(C(F)(F)F)nc1)c(=O)n2CC1CC1	-4
Cn1c(=O)c2c(ncn2Cc2ccccc2Cl)n(C)c1=O	-1
COC(=O)C1=C(C)NC(C)=C(C(=O)OCCN2CCN(C(c3ccccc3)c3ccccc3)CC2)C1c1cccc([N+](=O)[O-])c1 (configuration not stated)	-84*!
Cc1ccc(CNC2=NCCNC23CCN(S(=O)(=O)c2cc(C)c(C)cc2C)CC3)cc1	-44
Cc1ccc(C2c3[nH]c4ccccc4c3CCN2C(=O)c2ccc(F)cc2)cc1 (configuration not stated)	i
Cc1cc(C)c(NC(=O)C(=O)NCCc2csc(-c3cccc(F)c3)n2)c(C)c1	-80*
Cc1cccc(-c2nc(Cn3nnc(C(=O)NCc4ccc(F)c(Cl)c4)c3C)c(C)o2)c1	-93*
CN1C(=O)CCc2cc(NS(=O)(=O)c3cccc(Cl)c3)ccc21	-12
CCCNC(=O)c1cc2c(s1)CCN2c1ncccn1	58
Nc1nc(-c2csc3ccccc23)cs1	40
OCCN1CCN(CC/C=C2/c3ccccc3Sc3ccc(Cl)cc32)CC1	-74*
O=c1oc2ccccc2cc1-c1csc(-c2ccccc2Cl)n1	6
Cn1c2c(c3cc(-c4cccc5c4CCNC5)ccc31)CCCC2=O	-81*
Cc1noc(-c2cc(=O)n(CC(=O)NC3CCCC3)c3ccccc23)n1	68
Cn1cc(N2CC3(CCN(S(C)(=O)=O)C3)CC2=O)cn1 (configuration not stated)	12
COc1ccc(CNC(=O)c2nc(N3CCOCC3)c3ccccc3n2)cc1	-4
CC(Oc1ccccc1-c1ccccc1Cl)C(N)=O (configuration not stated)	-7
SMILES	Tg IFNy HTS
O=S(=O)(C1CC1)N1CC[C@@H]2[C@H]1CCN2Cc1ccoc1	i
Cc1sc(NC(=O)CN(Cc2ccc(F)cc2)C(=O)c2ccncc2)c(C(N)=O)c1C	-69
COc1ccc(-c2nc3c(s2)CN(S(=O)(=O)c2ccc(NC(C)=O)cc2)CC3)cc1	-26
Cc1oc(-c2ccc(NC(=O)c3ccc(F)c(Cl)c3)cc2)nc1Cn1cccn1	-69
NC(=O)c1cnc(-c2ccccc2)nc1CCNC(=O)CCC1CCCC1	-51
CNC(=O)c1cc(Oc2ccc(NC(=O)Nc3ccc(Cl)c(C(F)(F)F)c3)c(F)c2)ccn1	-81*
Cc1nn(C)cc1-c1csc(NC(=O)Cc2csc(-c3ccccc3)n2)n1	26
Cc1nc2ncccn2c1C(=O)N1CCCC(C(=O)c2ccc3c4c(cccc24)CC3)C1 (configuration not stated)	-1
O=C(c1cc(-c2ccccc2F)n[nH]1)N1CCOC2(CNCCOC2)C1 (configuration not stated)	16
CCc1nc(-c2nccn2Cc2cccc(C(F)(F)F)c2)c(C)[nH]1	0
Cc1oc2ccccc2c1CNC(=O)Nc1ccc(Br)cc1	-47
CSc1scc(-c2ccc(Cl)cc2)c1C#N	-91*
CCOC(=O)C1CCN(C(=O)c2oc3ccc4c(c3c2C)C(=O)CC2(CCCCC2)O4)CC1	325
COc1ccc(C(=O)N2CCc3c([nH]c4ccccc34)C2c2ccc(Cl)cc2)cc1OC (configuration not stated)	12
Cc1oc(-c2ccc(Cl)cc2)nc1CSc1nc2c(=O)[nH]cnc2n1-c1ccccc1	-27
Cc1ccc(S(=O)(=O)Nc2cnc3ccccc3c2)cc1	-53
Cc1nc(C(F)(F)F)ccc1C(=O)Sc1ccc(F)cc1	-1
O=C1CCc2cc(S(=O)(=O)Nc3ccc(Br)cc3)cc3c2N1CC3	243
Fc1ccc2nc3c(nc2c1)c1ccccc1n3Cc1csc(-c2ccc(Cl)cc2)n1	-3
CCN(CC)C(=O)C1Cn2ccnc2C2(CCN(C(=O)c3cccs3)CC2)O1 (configuration not stated)	9

Source: PubChem
